# Experimental data: PubChem BioAssay (NCATS)
# Results filed as inconclusive are left out. Entries that show only a call come without a potency. The source made the active and inactive calls. Unless noted, calls come from the whole dose curve; as a rule, active = well fitted curve in the direction sought with a large enough effect; inconclusive = small, poorly fitted or top-dose-only effect, or another doubt; inactive = no such curve, though single readings can be large; an effect the other way counts as inactive or inconclusive.
# Assays:
# [1] = system: Zika virus NS2B-NS3 protease (unlinked complex); experiment: Primary screen GU Rhodamine qHTS for Zika virus inhibitors: Unlinked NS2B-NS3 protease assay (AID 1347159); note: nearly all actives have a fitted effect of over 60% in size
# In short: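 A qHTS format was used, with compound concentrations ranging up to 114 microM. Each compound was preincubated with 25 nM NS2B-NS3 protease, and the substrate was then added at 1.5 microM. Curves were fitted with a 4-parameter Hill model.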
# [2] = system: Zika virus NS2B-NS3 protease (linked construct); experiment: Primary screen NINDS Rhodamine qHTS for Zika virus inhibitors (AID 1347160); note: nearly all actives have a fitted effect of over 55% in size
# In short: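 Kinetic fluorescence (Ex 480 nm, Em 540 nm) over 15 min with 1.5 microM Rhodamine110 peptide and 25 nM linked protease.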
# [3] = target: Calcium and integrin-binding protein 1 (Homo sapiens) (UniProt Q99828); experiment: Primary qHTS for Identification of Calcium Integrin Binding Protein 1 (CIB1) Competitor (AID 1508620);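 note: GST tagged CIB1 binding a fluorescein labelled alphaIIb integrin peptide tracer; top concentration of the series differs between compounds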
# In short: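 Fluorescence polarization competition: GST-tagged CIB1 (1 uM final) preincubated with compound 15 min at room temperature, then FITC-labelled alphaIIb peptide (100 nM final) added. After 15 min at room temperature, polarization read at Ex 480/Em 540.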
# [4] = Primary qHTS for inhibitors of nuclear receptor binding SET domain protein 2 (NSD2) in an isogenic RCH-ACV NSD2 p.E1099K mutant (9B) (AID 1645876); note: potency is the fitted concentration of half-maximal effect; nearly all actives have a fitted effect of over 70% in size
# [5] = Primary qHTS for inhibitors of nuclear receptor binding SET domain protein 2 (NSD2) in an RCH-ACV wild type WT cells (2C) (AID 1645877); note: potency is the fitted concentration of half-maximal effect; nearly all actives have a fitted effect of over 70% in size
# [6] = target: Glutathione peroxidase 1 (Homo sapiens) (UniProt P07203); experiment: Primary qHTS Assay for Inhibitors of Recombinant Selenoprotein Glutathione Peroxidase 1 (GPX1) (AID 1845191); note: nearly all actives have a fitted effect of over 65% in size
# In short: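 GR-coupled assay: compounds preincubated 30 min at room temperature with GPX1, then reaction started with CHP; final 10 nM GPX1, 1 mM GSH, 0.5 mM CHP, 0.5 mM NADPH, 100 nM GR, 0.01% BSA, pH 7.5 Tris buffer. NADPH fluorescence (340/450 nm) read at 0 and 15 min.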
# [7] = target: Phospholipid hydroperoxide glutathione peroxidase GPX4 (Homo sapiens) (UniProt P36969); experiment: Primary qHTS Assay for Inhibitors of Recombinant Selenoprotein Glutathione Peroxidase 4 (GPX4) (AID 1845192); note: nearly all actives have a fitted effect of over 65% in size
# In short: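 GR-coupled assay: recombinant GPX4 preincubated 30 min with compound at room temperature; final 200 nM GPX4, 1 mM GSH, 0.5 mM cumene hydroperoxide, 0.5 mM NADPH, 100 nM GR, 0.01% BSA, pH 7.5 Tris. NADPH fluorescence (340/450 nm) read at 0 and 15 min.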
# [8] = target: Luciferin 4-monooxygenase (Photinus pyralis) (UniProt P08659); experiment: Primary firefly luciferase (FLuc) qHTS assay for identification of artifact compounds. (AID 1845220); conditions: outcome: dose series up to 54.1 µM unless noted; note: nearly all actives have a fitted effect of over 60% in size
# In short: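 Titrated compounds were incubated 15 min at RT, protected from light, with luciferin and ATP at 10 uM; reaction started with 10 nM FLuc, luminescence imaged at 5 min, and concentration-response fitted by Hill equation.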
# [9] = Primary fluorescence-based thiol-reactive (MSTI) qHTS assay for identification of artifact compounds. (AID 1845221);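 note: thiol-reactive compounds lower the probe fluorescence signal; nearly all actives have a fitted effect of over 65% in size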
# In short: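 Reactivity toward the thiol probe MSTI (4 uM) is scored by fluorescence at Ex/Em 525/598 nm after 1 h at room temperature. Acetyl-MSTI and MSTI define the activity scale.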
# [10] = system: Nanoluciferase (engineered Oplophorus gracilirostris luciferase); experiment: Primary Nanoluciferase (NLuc) qHTS assay for identification of artifact compounds. (AID 1845222);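 note: NLuc secreted into diluted conditioned medium of S16 cells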
# In short: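 qHTS format, against NLuc in S16 cell-conditioned medium. Nano-Glo substrate 1:100 was added after 15 min at room temperature. Luminescence was taken after a further 5 min.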
# HeLa = experiment: Primary qHTS to identify gynecologic anti-cancer compounds using libraries of approved drugs and bioactive compounds (AID 1345084); conditions: Gynecologic cancer cell panel viability, ATPlite luminescence, 48 h; series mostly up to 57.5 µM; note: nearly all actives have a fitted effect of over 55% in size
# In short: (§1)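 Measured: luminescence after ATPlite addition (15 min, RT). Exposure: 48 h, 37 C, 5% CO2.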
# JEG-3 = experiment: as above; conditions: Gynecologic cancer cell panel viability, ATPlite luminescence, 48 h; series mostly up to 57.5 µM
# In short: as §1
# [11] = qHTS Assay for Identifying Gametocytocidal Compounds (AID 743244);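 note: actives lower the fluorescent signal which means gametocytes are killed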; conditions: P. falciparum 3D7 stage III-V gametocytes, alamarBlue, 72 h; max response: stronger effect = lower value
# In short: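 Using 20,000 stage III–V 3D7 gametocytes per well, compounds were incubated 72 h under 37 °C/5% CO2. Viability was then assessed by 24 h alamarBlue reduction, measured fluorometrically at 525/598 nm.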
# [12] = Drug repurposing screens with cells derived from glioblastoma tumor samples (AID 1345199); conditions: GBM patient neurospheres viability, ATP luminescence, 48 h; Potency: tumour line A; series mostly up to 45.9 µM; note: nearly all actives have a fitted effect of over 40% in size
# In short: (§2)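 Four patient lines of CD133+ GBM neurospheres were screened at several concentrations; hits were retested in those lines plus three slower-growing GBM lines, using 48-hour treatment and ATP-based viability.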
# astro = experiment: as above; conditions: viability, ATP luminescence, 48 h; series mostly up to 45.9 µM
# In short: as §2
# [13] = P-glycoprotein substrates identified in KB-3-1 adenocarcinoma cell line, qHTS therapeutic library screen (AID 1346986);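 note: potency is the fitted concentration of half-maximal effect; potency is for cytotoxicity meaning loss of cell viability; nearly all actives have a fitted effect of over 60% in size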
# In short: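 KB-3-1 parental and colchicine-selected P-gp-overexpressing KB-8-5-11 cells (colchicine omitted during assay), 500 cells/well, dosed in dose-response for 72 h at 37 °C; CellTiter-Glo luminescence. Cytotoxic: curve class -1.1 to -2.4, max response >50%, AC50 < 10 uM.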
# [14] = P-glycoprotein substrates identified in KB-8-5-11 adenocarcinoma cell line, qHTS therapeutic library screen (AID 1346987); note: potency is the fitted concentration of half-maximal effect; nearly all actives have a fitted effect of over 65% in size
# In short: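 KB-8-5-11, a colchicine-selected P-gp-overexpressing KB-3-1 subline, was grown without colchicine for the assay. Cells were seeded at 500 cells/well, dosed in concentration-response and incubated 72 h at 37 degree C, 5% CO2. Viability was read by CellTiter-Glo luminescence.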
# [15] = Primary qHTS for inhibitors of SARS-S pseudo-typed particle cell entry (AID 1479145; calls by dose curve; note: nearly all actives have a fitted effect of over 45% in size)
# [16] = Primary qHTS for Huh7 cytotoxicity: counterscreen for inhibitors of MERS-S pseudotyped particle cell entry (AID 1479147; calls by dose curve); conditions: outcome: dose series up to 57.1 µM unless noted
# [17] = Primary qHTS for inhibitors of MERS-S pseudo-typed particle cell entry (AID 1479149; calls by dose curve; note: nearly all actives have a fitted effect of over 60% in size)
# [18] = Primary qHTS for Vero E6 cytotoxicity: counterscreen for inhibitors of SARS-S pseudo-typed particle cell entry (AID 1479150; calls by dose curve); conditions: outcome: dose series up to 57.1 µM unless noted
# [19] = Primary qHTS to identify inhibitors of SARS-CoV-2 cell entry (AID 1645846; calls by dose curve; note: nearly all actives have a fitted effect of over 45% in size); conditions: activity change, negative = inhibition: at 57.1 µM (top of the series) unless noted
# In short: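 Luminescence readout (Bright-Glo luciferase) 48 h after pseudoparticle addition. HEK293-ACE2 cells, 1500/well; compound pre-incubation 1 h; Normalized to spike PP and bald PP.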
# [20] = qHTS for Inhibitors of the Functional Ribonucleoprotein Complex (vRNP) of Lassa (LASV) Arenavirus: LASV Primary Screen - GLuc reporter signal (AID 1347082; calls by dose curve; tested in HEK293 reporter line; note: nearly all actives have a fitted effect of over 60% in size)
# [21] = qHTS for Inhibitors of the Functional Ribonucleoprotein Complex (vRNP) of Lassa (LASV) Arenavirus: Viability assay - alamar blue signal for LASV Primary Screen (AID 1347083; calls by dose curve; tested in HEK293 reporter line; note: nearly all actives have a fitted effect of over 80% in size)
# [22] = qHTS for Inhibitors of the Functional Ribonucleoprotein Complex (vRNP) of Lymphocytic Choriomeningitis Arenaviruses (LCMV): Viability assay - alamar blue signal for LCMV Primary Screen (AID 1347085; calls by dose curve; tested in HEK293 reporter line; note: nearly all actives have a fitted effect of over 80% in size)
# Sequence of Glutathione peroxidase 1 (Homo sapiens) (P07203 whole entry, looked up): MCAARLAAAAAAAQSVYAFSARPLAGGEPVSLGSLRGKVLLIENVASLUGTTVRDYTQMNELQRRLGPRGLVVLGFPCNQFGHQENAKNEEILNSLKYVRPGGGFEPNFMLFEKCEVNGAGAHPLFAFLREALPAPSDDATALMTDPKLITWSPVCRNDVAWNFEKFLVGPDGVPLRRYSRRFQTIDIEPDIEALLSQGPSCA
# Sequence of Phospholipid hydroperoxide glutathione peroxidase GPX4 (Homo sapiens) (P36969 whole entry, looked up): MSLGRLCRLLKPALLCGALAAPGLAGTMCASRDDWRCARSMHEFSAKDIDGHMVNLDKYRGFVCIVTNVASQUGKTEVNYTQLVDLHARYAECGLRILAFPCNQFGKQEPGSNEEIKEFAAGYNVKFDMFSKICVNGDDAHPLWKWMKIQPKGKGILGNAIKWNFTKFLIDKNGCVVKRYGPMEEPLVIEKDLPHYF
# Sequence of Calcium and integrin-binding protein 1 (Homo sapiens) (Q99828 whole entry, looked up): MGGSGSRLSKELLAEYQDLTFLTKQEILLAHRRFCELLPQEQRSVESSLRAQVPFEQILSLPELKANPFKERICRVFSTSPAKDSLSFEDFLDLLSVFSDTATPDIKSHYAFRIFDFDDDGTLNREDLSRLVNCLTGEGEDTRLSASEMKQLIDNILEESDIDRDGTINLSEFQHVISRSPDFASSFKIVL
smiles,measurement,setting,value
CC1=CC2/C=C(\C)CCC(O)C(O)C(O)CC(=O)C23C(=O)NC(CC(C)C)C3C1C (configuration not stated),Potency,[1],inactive
same,Potency,[2],inactive
same,Potency,[3],inactive
same,Potency,[4],4.47 µM (active)
same,Potency,[5],3.17 µM (active)
same,Potency,[6],inactive
same,Potency,[7],inactive
same,outcome,[8],inactive [at 25.7 µM]
same,Potency,[9],inactive
same,Potency,[10],inactive
same,Potency,HeLa,inactive
same,Potency,JEG-3,inactive
c1ccc2c(c1)Sc1ccccc1N2C[C@@H]1CN2CCC1CC2,max response,[11],-2.33% (inactive)
same,Potency,[12],inactive
same,Potency,astro,inactive
COC[C@@H]1OC(=O)/C(=C\N(C)CCCN(C)C)C2=C(O)C(=O)C3=C([C@@H](OC(C)=O)C[C@@]4(C)[C@@H]3CC[C@@H]4O)[C@@]21C,Potency,[13],13 µM (active)
same,Potency,[4],2.59 µM (active)
same,Potency,[5],2.59 µM (active)
same,Potency,[6],inactive
COCC1OC(=O)c2coc3c2C1(C)C1=C(C3=O)C2CCC(=O)C2(C)CC1OC(C)=O (configuration not stated),Potency,[13],20.6 µM (active)
same,Potency,[14],6.51 µM (active)
same,Potency,[4],3.66 µM (active)
same,Potency,[5],1.3 µM (active)
C[C@]12CC[C@H]3[C@@H](CCC4=CC(=O)CC[C@@]43C)[C@@H]1CC[C@@H]2OC(=O)CCc1ccccc1,max response,[11],3.81% (inactive)
same,Potency,[14],10 µM (active)
same,Potency,[15],inactive
same,outcome,[16],inactive
same,Potency,[17],inactive
same,outcome,[18],inactive
same,"activity change, negative = inhibition",[19],-18.9%
same,Potency,[6],inactive
same,Potency,[7],inactive
C[C@H]([C@@H](O)[C@@H](O)[C@@H](C)C(C)(C)C)[C@H]1CC[C@H]2C3CC[C@H]4C[C@H](OS(=O)(=O)O)[C@@H](OS(=O)(=O)O)C[C@]4(C)[C@H]3CC[C@]12C (some centres not stated),Potency,[20],inactive
same,Potency,[21],inactive
O=C(C=Cc1ccc(O)cc1)c1ccc(O)cc1O,Potency,[20],inactive
same,Potency,[21],inactive
same,Potency,[22],inactive
